Binding signal data for 39 sequences are collected here from paper PMC5700166.

This test addresses T1, GST-Nv-NF-kB (Ser allele) (Nematostella vectensis, UniProt A7UNT2 2-411).
T1 sequence: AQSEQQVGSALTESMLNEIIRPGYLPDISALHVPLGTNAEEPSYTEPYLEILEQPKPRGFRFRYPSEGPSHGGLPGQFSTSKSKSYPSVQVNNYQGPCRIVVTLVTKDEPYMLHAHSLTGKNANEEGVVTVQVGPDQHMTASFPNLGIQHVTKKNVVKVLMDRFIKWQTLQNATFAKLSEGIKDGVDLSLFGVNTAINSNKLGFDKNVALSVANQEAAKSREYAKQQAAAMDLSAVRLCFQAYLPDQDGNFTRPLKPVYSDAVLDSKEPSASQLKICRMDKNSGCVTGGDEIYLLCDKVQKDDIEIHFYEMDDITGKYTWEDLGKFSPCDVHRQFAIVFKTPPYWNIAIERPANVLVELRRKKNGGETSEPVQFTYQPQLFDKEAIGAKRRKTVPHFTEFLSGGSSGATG
Briefly: protein-binding microarray (PBM); PBM: ~300 nM protein, 6 mM HEPES pH 7.8, 80 mM KCl, 0.5 mM EDTA, 0.5 mM EGTA, 6% glycerol, 35 ng/ul poly-dIdC, 1% milk, 1 h, room temperature; Ap Aiptasia and Nv Nematostella (sea anemones) / Co Capsaspora / Aq Amphimedon (sponge) / Dm Drosophila / Hu human; RHD is the Rel homology domain; high values mean tight binding. The conditions noted are these: dsDNA, one strand shown.
For the sequence “CCGATTAACATCAGGGGGTAACCTGATGTTAATCGGGTCTTGATTCGCTTGACGCTGCTG”, the binding signal worked out at 3.93 z-score.
“CCGATTAACATCATAAGGGGTGTTGATGTTAATCGGGTCTTGATTCGCTTGACGCTGCTG”: the binding signal was found to be 1.09 z-score.
Sequence “CCGATTAACATCAAGGGATTTCCTGATGTTAATCGGGTCTTGATTCGCTTGACGCTGCTG” gave a binding signal of 3.4 z-score.
Next, “CCGATTAACATCAGGGGTATAACTGATGTTAATCGGGTCTTGATTCGCTTGACGCTGCTG”: 1.03 z-score; “CCGATTAACATCAAACAACCCCCTGATGTTAATCGGGTCTTGATTCGCTTGACGCTGCTG”: 4.83 z-score; “CCGATTAACATCATTGTCCCTTCTGATGTTAATCGGGTCTTGATTCGCTTGACGCTGCTG”: 3.35 z-score.
Take “CCGATTAACATCAGGGATTACCATGATGTTAATCGGGTCTTGATTCGCTTGACGCTGCTG”: the binding signal is 2.16 z-score.
The sequence “CCGATTAACATCAGGGAACTCCATGATGTTAATCGGGTCTTGATTCGCTTGACGCTGCTG” gave a binding signal of 1.24 z-score.
Next, “CCGATTAACATCACCAAATTCCCTGATGTTAATCGGGTCTTGATTCGCTTGACGCTGCTG”: 6.26 z-score.
Regarding “CCGATTAACATCAAGTGTTTCCCTGATGTTAATCGGGTCTTGATTCGCTTGACGCTGCTG”, the binding signal worked out at 3.36 z-score.
As for “CCGATTAACATCAACGTATTCCCTGATGTTAATCGGGTCTTGATTCGCTTGACGCTGCTG”, the binding signal stood at 3.53 z-score.
Next, “CCGATTAACATCAGGATAATCCCTGATGTTAATCGGGTCTTGATTCGCTTGACGCTGCTG”: 1.62 z-score; “CCGATTAACATCAGAGAAACCCCTGATGTTAATCGGGTCTTGATTCGCTTGACGCTGCTG”: 4.24 z-score; “CCGATTAACATCAGGGACACCCCTGATGTTAATCGGGTCTTGATTCGCTTGACGCTGCTG”: 3.24 z-score.
Next, “CCGATTAACATCAGAAAAAACCCTGATGTTAATCGGGTCTTGATTCGCTTGACGCTGCTG”: 5.08 z-score; “CCGATTAACATCAGGGGGGCACCTGATGTTAATCGGGTCTTGATTCGCTTGACGCTGCTG”: 2 z-score.
The sequence “CCGATTAACATCAGGAATAACCCTGATGTTAATCGGGTCTTGATTCGCTTGACGCTGCTG” came in with a binding signal of 1.44 z-score.
As for “CCGATTAACATCAAGGGAATACCTGATGTTAATCGGGTCTTGATTCGCTTGACGCTGCTG”, the figure is 4.14 z-score.
Regarding “CCGATTAACATCAAATCGGGAAATGATGTTAATCGGGTCTTGATTCGCTTGACGCTGCTG”, the binding signal turned out to be 2.88 z-score.
As for “CCGATTAACATCATTGGGAAAAATGATGTTAATCGGGTCTTGATTCGCTTGACGCTGCTG”, the figure is 3.58 z-score; as for “CCGATTAACATCAGTTCCCCCCATGATGTTAATCGGGTCTTGATTCGCTTGACGCTGCTG”, 5.19 z-score; as for “CCGATTAACATCAAATACTTCCCTGATGTTAATCGGGTCTTGATTCGCTTGACGCTGCTG”, 3.4 z-score.
Next, “CCGATTAACATCAAAATCTTCCCTGATGTTAATCGGGTCTTGATTCGCTTGACGCTGCTG”: 6.32 z-score; “CCGATTAACATCACCCGGGAAAATGATGTTAATCGGGTCTTGATTCGCTTGACGCTGCTG”: 4.34 z-score; “CCGATTAACATCAGAATTGCCCCTGATGTTAATCGGGTCTTGATTCGCTTGACGCTGCTG”: 2.89 z-score.
Turning to “CCGATTAACATCAGGGAAACCCATGATGTTAATCGGGTCTTGATTCGCTTGACGCTGCTG”, the binding signal amounted to 3.84 z-score.
As for “CCGATTAACATCAGAGTTTCCCATGATGTTAATCGGGTCTTGATTCGCTTGACGCTGCTG”, the figure is 3.14 z-score; as for “CCGATTAACATCACTGGGAAAACTGATGTTAATCGGGTCTTGATTCGCTTGACGCTGCTG”, 3.57 z-score.
As for “CCGATTAACATCAAGGAATACCCTGATGTTAATCGGGTCTTGATTCGCTTGACGCTGCTG”, the figure is 4.74 z-score; as for “CCGATTAACATCAAGGACTTCCCTGATGTTAATCGGGTCTTGATTCGCTTGACGCTGCTG”, 2.77 z-score; as for “CCGATTAACATCACCTTCCCCCCTGATGTTAATCGGGTCTTGATTCGCTTGACGCTGCTG”, 5.23 z-score.
Regarding “CCGATTAACATCACGTATTTCCCTGATGTTAATCGGGTCTTGATTCGCTTGACGCTGCTG”, the binding signal turned out to be 4.49 z-score.
Next, “CCGATTAACATCAGGGCAGTACCTGATGTTAATCGGGTCTTGATTCGCTTGACGCTGCTG”: 2.24 z-score; “CCGATTAACATCAGGGGGATCACTGATGTTAATCGGGTCTTGATTCGCTTGACGCTGCTG”: 5.27 z-score.
Next, “CCGATTAACATCAGGAGTTTCCCTGATGTTAATCGGGTCTTGATTCGCTTGACGCTGCTG”: 4.67 z-score.
Turning to “CCGATTAACATCATGGGGACGACTGATGTTAATCGGGTCTTGATTCGCTTGACGCTGCTG”, the binding signal came to 2.44 z-score.
As to “CCGATTAACATCAGGGGTGGGAATGATGTTAATCGGGTCTTGATTCGCTTGACGCTGCTG”, the binding signal was found to be 1.67 z-score.
Next, “CCGATTAACATCACGGAGTTCCCTGATGTTAATCGGGTCTTGATTCGCTTGACGCTGCTG”: 1.77 z-score; “CCGATTAACATCAGGGGGTATACTGATGTTAATCGGGTCTTGATTCGCTTGACGCTGCTG”: 4.26 z-score.
